# In the supplement of paper PMC10646978:
# ± gives the standard deviation.
# Legend:
# Conditions in all cases: modulator concentration 10 µM
# [1] = tested on: RAW-Dual (murine macrophage reporter line); test: NF-kB reporter (SEAP) activity fold change vs agonist alone; higher = enhanced NF-kB activity
# Procedure, shortened: (§1)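 RAW-Dual murine macrophage reporter cells were plated at 50 000 per well in 384-well plates, pin-transferred compound to 10 μM final, and pre-incubated for 1 hour at 37 °C before a PRR agonist was added and the cells incubated overnight. NF-κB activity was read from supernatant SEAP with QUANTI-Blue at 620 nm absorbance, and IRF activity from Lucia luciferase with QUANTI-Luc by luminescence. Each signal was expressed as fold change by dividing by the mean agonist-only control on the same plate. Two replicate plates were averaged, with errors obtained by propagation.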
# [2] = tested on: RAW-Dual (murine macrophage reporter line); test: IRF reporter (Lucia luciferase) activity fold change vs agonist alone; higher = enhanced IRF activity
# Procedure, shortened: as §1
# [3] = tested on: RAW-Dual (murine macrophage reporter line); test: viability score (confluency relative to resting cells, overnight) (fraction); higher = more viable, active = viable (0.7 or more)
# Procedure, shortened: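 Confluency was the readout: RAW-Dual macrophages were imaged with IncuCyte after an overnight exposure to compound at 10 μM final. IncuCyte software produced two masks over all imaged wells. The viability score expresses confluency against resting cells, and both masks had to exceed 70% of resting cells for a compound to meet the cutoff.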
# [4] = agonist: CpG ODN 1826 0.5 ug/mL
Structure (SMILES),"NF-kB reporter [1, 4]",NF-kB reporter ([1]; agonist: LPS 0.1 ug/mL),NF-kB reporter ([1]; agonist: MPLA […]),IRF reporter ([2]; agonist: 3'3'-cGAMP 10 ug/mL),IRF reporter ([2]; agonist: LPS 0.1 ug/mL),IRF reporter ([2]; agonist: MPLA […]),viability score [3]
COC12C(COC(N)=O)C3=C(C(=O)C(C)=C(N)C3=O)N1CC1NC12 (configuration not stated),1.35 ± 0.12,0.967 ± 0.083,1.18 ± 0.13,1.09 ± 0.075,1.32 ± 0.18,1.41 ± 0.28,0.969 (active)
CN(C)CCOC(=O)COc1ccc(Cl)cc1.Cl,1.11 ± 0.084,1.09 ± 0.088,1.01 ± 0.038,0.882 ± 0.076,0.963 ± 0.043,0.964 ± 0.08,0.999 (active)
Nc1ccccc1NC(=O)c1ccc(CNc2nccc(-c3cccnc3)n2)cc1,2.46 ± 0.12,1.73 ± 0.15,2.58 ± 0.15,0.0523 ± 0.0046,0.16 ± 0.016,0.186 ± 0.051,0.56 (inactive)
O=C(Nc1nc2ccccc2n1CCN1CCOCC1)C1CCCCC1,1.03 ± 0.1,1 ± 0.088,0.933 ± 0.068,1.03 ± 0.039,1.55 ± 0.27,1.07 ± 0.12,1.02 (active)
COc1ccc(N(CC(=O)NCCc2ccc(OC)c(OC)c2)S(=O)(=O)c2ccc(OC)c(OC)c2)cc1,0.951 ± 0.083,0.994 ± 0.062,0.934 ± 0.12,1.01 ± 0.041,1.44 ± 0.18,1.2 ± 0.11,1.01 (active)
Cn1c2c(c3ccccc31)CCCC2NC=O (configuration not stated),0.787 ± 0.061,0.931 ± 0.06,1.03 ± 0.09,0.93 ± 0.042,1.36 ± 0.082,1.44 ± 0.14,1 (active)
OCCN1CCN(CCCN2c3ccccc3Sc3ccc(Cl)cc32)CC1,1.21 ± 0.051,0.614 ± 0.069,0.894 ± 0.077,3.18 ± 0.17,1.32 ± 0.18,1.49 ± 0.42,0.907 (active)
O=c1[nH]cnc2scc(-c3ccc(Br)cc3)c12,0.924 ± 0.067,1.08 ± 0.073,1.03 ± 0.061,1.14 ± 0.042,1.65 ± 0.13,1.29 ± 0.16,0.975 (active)
COc1ccc(C=NNc2nc(Nc3ccc(C)cc3Br)nc(N3CCOCC3)n2)c(OC)c1,0.238 ± 0.024,1.13 ± 0.13,1.84 ± 0.18,0.649 ± 0.067,1.67 ± 0.23,2.01 ± 0.27,1.05 (active)
COC(=O)C1=C(C)N(Cc2ccccc2)C(=O)C1=Cc1ccc(C)cc1,0.59 ± 0.048,0.655 ± 0.05,0.749 ± 0.069,0.4 ± 0.02,1.08 ± 0.068,0.948 ± 0.092,0.998 (active)
CCCCc1nc(C)c(CC(=S)N(C)C)c(=O)n1Cc1ccc(-c2ccccc2-c2nnn[nH]2)cc1,0.589 ± 0.025,0.273 ± 0.022,1.36 ± 0.077,0.0858 ± 0.062,3.7 ± 0.2,8.26 ± 0.79,0.139 (inactive)
O=C1CCC(N2C(=O)c3ccccc3C2=O)C(=O)N1 (configuration not stated),1.13 ± 0.088,1.03 ± 0.16,1.04 ± 0.12,1.11 ± 0.25,0.897 ± 0.054,0.863 ± 0.067,0.999 (active)
Ic1ccc2c3ccc(I)cc3c3[nH]c(-c4ccccc4)nc3c2c1,1.03 ± 0.094,1.07 ± 0.14,1.11 ± 0.042,0.814 ± 0.054,1.05 ± 0.1,1.31 ± 0.19,0.995 (active)
CC12CC3CC(C)(C1)CC(N)(C3)C2.Cl,0.831 ± 0.1,0.892 ± 0.086,0.855 ± 0.074,1.24 ± 0.056,1.2 ± 0.099,1.14 ± 0.095,0.978 (active)
O=C(Cn1ncccc1=O)N1Cc2cnc(N3CCOCC3)nc2C1,0.942 ± 0.082,1.1 ± 0.1,0.938 ± 0.042,0.956 ± 0.058,1.16 ± 0.21,1.09 ± 0.31,0.998 (active)
CCOC(=O)C(=NNc1ccccc1[N+](=O)[O-])C(=O)CSc1ccc(C)cc1,0.697 ± 0.046,0.789 ± 0.049,0.919 ± 0.056,0.154 ± 0.0098,1.14 ± 0.083,1.14 ± 0.12,1 (active)
CCOC(=O)c1ccccc1NC(=O)CN(c1cc(C)ccc1OC)S(C)(=O)=O,1.05 ± 0.097,1.03 ± 0.068,0.994 ± 0.047,1.01 ± 0.21,1.05 ± 0.11,1 ± 0.2,1 (active)
CC(C)OCc1ccc(C(=O)Nc2nnc(C(C)C)s2)o1,0.988 ± 0.1,1 ± 0.079,0.961 ± 0.15,0.986 ± 0.051,1.11 ± 0.068,1.05 ± 0.08,1.01 (active)
COS(=O)(=O)[O-].C[N+]1(C)CCC(=C(c2ccccc2)c2ccccc2)CC1,1.35 ± 0.061,1.09 ± 0.093,1.76 ± 0.32,0.849 ± 0.047,0.979 ± 0.15,0.823 ± 0.18,0.958 (active)
COc1ccc2cc(Br)ccc2c1CC(N)=O,1.09 ± 0.086,1.07 ± 0.12,1.04 ± 0.046,0.89 ± 0.13,1.07 ± 0.072,0.961 ± 0.14,0.968 (active)
CCCC1=NN2C(=N)C(=Cc3ccc(OCc4ccc(F)cc4)c(OCC)c3)C(=O)N=C2S1,0.992 ± 0.1,1.03 ± 0.057,0.97 ± 0.084,0.965 ± 0.04,1.59 ± 0.17,1.19 ± 0.073,1.01 (active)
NC(=O)c1cccc2cn(-c3ccc([C@@H]4CCCNC4)cc3)nc12,0.187 ± 0.014,0.573 ± 0.051,0.85 ± 0.072,0.508 ± 0.051,0.559 ± 0.07,0.977 ± 0.088,0.887 (active)
COC(=O)C1=C(C)NC(=O)CC1c1c(F)cccc1Cl (configuration not stated),0.986 ± 0.083,0.993 ± 0.087,0.975 ± 0.041,0.87 ± 0.032,1.03 ± 0.091,1.06 ± 0.14,0.995 (active)
CCCC(=O)Nc1ccc(N2CCCCC2)cc1,0.833 ± 0.067,0.901 ± 0.046,0.979 ± 0.09,0.895 ± 0.043,1.48 ± 0.1,1.65 ± 0.17,0.985 (active)
CC(C)C(=O)N1CCCc2ccc(NC(=O)COc3ccc4ccccc4c3)cc21,0.867 ± 0.07,1.44 ± 0.12,1.31 ± 0.071,0.771 ± 0.075,1.26 ± 0.092,1.54 ± 0.12,0.995 (active)
COc1ccc(Br)cc1S(=O)(=O)NCc1ccccc1,1.23 ± 0.3,0.932 ± 0.054,1.06 ± 0.11,1.18 ± 0.046,1.19 ± 0.13,1.21 ± 0.16,0.928 (active)
